Records with an inconclusive call do not appear. A call without a number means that no potency is given here. Calls of active or inactive are those of the source. The call rests on the fitted dose curve; in most records, active means well fitted cell-killing curve with a large enough effect; inconclusive means small, poorly fitted or top-dose-only effect, or effect the other way; inactive means no such curve, though single readings can be large or run the other way.
Potency means the concentration at half of the fitted maximal effect.

A short description of this test: Quantitative highthroughput screen to assess conditional lethalithy of NOMO1 cells grown in Human Plasma-Like Medium with dialyzed fetal bovine serum (HPLM+ds) (AID 1963878). Further: nearly all actives have a fitted effect of over 35% in size. The settings on record: NOMO1 AML cells in HPLM+ds, CellTiter-Glo viability, 48 h; series mostly up to 45.8 µM. The procedure, abridged:
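Each medium arm—HPLM with 10% dialyzed FBS, or RPMI1640 with 5 mM glucose and 10% untreated or dialyzed FBS—was screened against an 11-point, 3-fold compound titration for 48 h at 37 °C, with CellTiter-Glo luminescence as endpoint.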
In general terms: ATP-based viability assays read luminescence as a measure of living cells.
Take `CC(=O)OCC(CCn1cnc2cnc(N)nc21)COC(C)=O`: the Potency entry was “inactive”. Under `CNC(=O)c1ccc2cc(C3(O)CCn4cncc43)ccc2c1` (stereo not given) stands “inactive”; under `COc1ncc(-c2ccc3c(Nc4cc(Oc5cc(F)cc(F)c5)cc(C(=O)O)c4)c(S(=O)(=O)NC4CC4)cnc3c2)c(OC)n1`, “inactive”. Under `Cc1cc(C(C)Nc2ccccc2)c2nc(N3CCOCC3)cc(=O)n2c1` (stereo not given) stands “inactive”.

`O=C1CCC[C@@H]2[C@H]3CCC[N+]4([O-])CCC[C@@H](CN12)[C@@H]34` (stereo not given in full): the Potency is 5.9 µM (active). Under `CN(CCOc1ccc(NS(C)(=O)=O)cc1)CCc1ccc(NS(C)(=O)=O)cc1` stands “inactive”; under `CC[C@@H]([C@H](C)O)n1ncn(-c2ccc(N3CCN(c4ccc(OCC5CO[C@@](Cn6cncn6)(c6ccc(F)cc6F)C5)cc4)CC3)cc2)c1=O` (stereo not given in full), “inactive”; under `O=C(c1ccc(F)cc1)C1CCN(CCn2c(=O)[nH]c3ccccc3c2=O)CC1`, “inactive”.

As to `CC(O)C1C(=O)N2C(C(=O)O)=C(SC3CNC(C(=O)N(C)C)C3)C(C)C12` (stereo not given), the Potency entry is “inactive”. Under `COc1ccc(F)c(F)c1C(=O)c1cnc(NC2CCN(S(C)(=O)=O)CC2)nc1N` stands 4.18 µM (active); under `COc1ccc2c(Oc3ccc(NC(=O)c4c(C)n(CC(C)(C)O)n(-c5ccccc5)c4=O)cc3F)ccnc2c1`, “inactive”. Regarding `CC1CNc2c(cccc2S(=O)(=O)N[C@@H](CCCN=C(N)N)C(=O)N2CC[C@@H](C)C[C@@H]2C(=O)O)C1` (stereo not given in full), the Potency entry was “inactive”. In the case of `Cc1cnc(Nc2ccc(OCCN3CCCC3)cc2)nc1Nc1cccc(S(=O)(=O)NC(C)(C)C)c1` it was “inactive”; in that of `CCCCN(CCCC)CCC(O)c1cc2c(Cl)cc(Cl)cc2c2cc(C(F)(F)F)ccc12` (stereo not given), “inactive”. `CCn1c(-c2nonc2N)nc2cncc(CNC3CCNCC3)c21`: the Potency is 3.72 µM (active).

As for `NCCS(=O)(=O)O`, the Potency entry is “inactive”. In the case of `C[C@@H](NCCCc1cccc(C(F)(F)F)c1)c1cccc2ccccc12` it was “inactive”; in that of `COc1ccc2[nH]cc(CCNC(C)=O)c2c1`, “inactive”. Under `CCCOc1ccc(C(=O)OCCN(CC)CC)cc1N` stands “inactive”; under `NCCc1cnc[nH]1`, “inactive”.

With `CC1CCN(c2cc(N3CCN(C)CC3)ccc2NC(=O)c2cc(C#N)c[nH]2)CC1`, the Potency entry was “inactive”. Under `COc1ccc([C@@H]2CNC(=O)C2)cc1OC1CCCC1` stands “inactive”. In the case of `CN1CC[C@@H](c2c(O)cc(O)c3c(=O)cc(-c4ccccc4Cl)oc23)[C@@H](O)C1` it was 0.264 µM (active); in that of `Nc1ncnc2c1ncn2[C@@H]1O[C@H](CO)[C@@H](O)[C@@H]1O`, 5.9 µM (active). Under `Cc1c(-c2ccnn2C)cc(C(=O)NCc2ccc(S(C)(=O)=O)cn2)c(=O)n1-c1cccc(C(F)(F)F)c1` stands “inactive”; under `COC(=O)Nc1cc(Nc2cc(NC3CC3)c3ncc(C#N)n3n2)c(Cl)c(N2CCN(C)CC2)c1`, 16.6 µM (active).

As to `Cc1cc(Nc2ncnc3ccc(-c4ccc(CNCCS(C)(=O)=O)o4)cc23)ccc1Oc1ccn2ncnc2c1`, the Potency is 0.209 µM (active).

For `O[C@@H](COc1cccc2ncccc12)CN1CCN(C2c3ccccc3[C@@H]3[C@H](c4ccccc42)C3(F)F)CC1` (stereo not given in full), the Potency result is “inactive”. Under `CC1=CC(=O)c2ccccc2C1=O` stands “inactive”; under `CN(C)c1nc(N(C)C)nc(N(C)C)n1`, “inactive”; under `CNCc1ccc(-c2[nH]c3cc(F)cc4c3c2CCNC4=O)cc1`, “inactive”. In the case of `CC(NCCc1ccc(O)cc1)C(O)c1ccc(O)cc1` (stereo not given) it was “inactive”; in that of `CN1CCN(Cc2ccc(NC(=O)Nc3ccc(Oc4cc(NC(=O)C5CC5)ncn4)cc3)cc2C(F)(F)F)CC1`, 0.372 µM (active). Turning to `CC(C)C[C@H](NC(=O)[C@@H](NC(=O)c1cccc(-c2ccccc2)n1)[C@@H](C)O)B(O)O`, the Potency is 0.0662 µM (active).

Consider `Cc1nc(N)ncc1-c1nc(N2CCOCC2)c2sc(C(C)(C)O)cc2n1`, for which the Potency was 0.0372 µM (active). For `Cn1cnc2c(F)c(Nc3ccc(Br)cc3Cl)c(C(=O)NOCCO)cc21`, the Potency is 0.296 µM (active). In the case of `COC(=O)N1CC2(CC2)C[C@H](C(=O)NO)[C@H]1C(=O)N1CCN(c2ccccc2)CC1` it was 0.295 µM (active).

Take `CN1CCC(COc2cnc(-c3cccc(Cn4nc(-c5cccc(C#N)c5)ccc4=O)c3)nc2)CC1`: the Potency entry was “inactive”. `Oc1ccc(-c2nc(-c3ccc(F)cc3)c(-c3ccncc3)[nH]2)cc1`: the Potency was 3.72 µM (active).

For `CCN(CC)CCNC(=O)c1ccc2nc(-c3ccccc3)c(-c3ccc(CN4CCC(n5c(=O)[nH]c6ccccc65)CC4)cc3)nc2c1`, the Potency was 2.35 µM (active).

The values above are taken from PubChem BioAssay (NCATS).
